From PubChem BioAssay AID1832 (Broad Institute, 2009)
Out of some 300,000 compounds screened, about 1,100 (0.37%) were called active. The sample as a whole holds a higher share of actives than the screen did. Values without a mark were called inactive.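 How the source made its calls: active means inhibition past about -25% in most replicates, and total fluorescence under double the plate's negative control median (limit read from the data); inconclusive means replicates evenly split on the limit, or fluorescence at least double controls; inactive means too little inhibition in most replicates.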

Biological target: Zinc finger protein mex-5 (Caenorhabditis elegans) (UniProt Q9XUB2)
Experiment: MEX-5 zinc finger RNA-binding disruptors – biochemical, C. elegans, fluorescence polarization, MLPCN library, primary screen (AID 1832);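 further: 0% = DMSO and -100% = 5 µM competing unlabeled TCR2 RNA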
Conditions: MEX-5/FITC-TCR2 RNA binding, at 10 µM, stronger effect = lower value

Chain of Zinc finger protein mex-5 (Caenorhabditis elegans) (Q9XUB2 whole entry, looked up): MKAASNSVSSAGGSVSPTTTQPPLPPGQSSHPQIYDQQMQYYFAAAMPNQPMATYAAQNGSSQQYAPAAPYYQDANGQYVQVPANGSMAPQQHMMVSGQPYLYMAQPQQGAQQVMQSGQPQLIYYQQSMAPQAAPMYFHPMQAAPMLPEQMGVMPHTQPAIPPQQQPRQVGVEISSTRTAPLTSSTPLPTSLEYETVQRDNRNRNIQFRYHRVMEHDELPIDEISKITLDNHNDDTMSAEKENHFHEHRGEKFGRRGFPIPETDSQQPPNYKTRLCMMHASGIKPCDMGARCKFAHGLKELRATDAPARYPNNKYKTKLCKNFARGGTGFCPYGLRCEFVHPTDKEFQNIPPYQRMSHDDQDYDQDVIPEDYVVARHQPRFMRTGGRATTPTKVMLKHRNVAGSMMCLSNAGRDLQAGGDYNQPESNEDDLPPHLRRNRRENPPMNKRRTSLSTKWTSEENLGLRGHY

| Compound | activity score (negative = inhibition of binding) |
| --- | --- |
| Cc1cccc(N2C(=O)NC(=O)/C(=C\c3cnn(-c4ccccc4)c3)C2=O)c1 | 1.06% |
| O=C1NC(=O)N(c2ccc(F)cc2)C(=O)/C1=C/c1ccc2c(c1)CCCN2Cc1ccccc1 | -7.18% |
| O=Cc1cn(Cc2ccc(F)cc2Cl)c2ccccc12 | -1.5% |
| O=C1NC(=O)N(c2ccccc2)C(=O)/C1=C/c1ccc([N+](=O)[O-])s1 | -35.6% (active) |
| COc1ccc(CN2C(=O)NC(=O)/C(=C\c3ccc(OC)c(OC)c3OC)C2=O)cc1 | 7.01% |
| COc1ccc(N2C(=O)/C(=C/c3ccco3)C(=O)NC2=S)cc1 | -95.1% (active) |
| COc1ccc2[nH]c3c(c2c1)CCN[C@H]3C | 2.22% |
| CN(C)CC1CCCCC1OC(=O)c1ccc(Cl)c(Cl)c1 (stereo not given) | -0.533% |
| COc1cccc(-c2nc3ccc(N4CCN(C)CC4)cc3[nH]2)c1 | 2.54% |
| Cc1cc(/C=C2/C(=O)NC(=O)N(Cc3ccco3)C2=O)c(C)n1-c1ccc(C(=O)O)cc1 | -4.55% |
